Laboratory results taken from PubChem BioAssay AID1159580 (chemical genetic matrix, 2015).
The whole screen tested about 5,500 compounds, of which about 2,000 (36%) were called active. Roughly 18% stayed inconclusive and do not appear here. Rule as the data show it: active = normalized growth mostly below about 0.91 (no sharp cut-off); inconclusive = no clear call, values can overlap the other calls; inactive = mostly above about 0.92. This is one part of the list.

Test: chemical genetic growth profiling, strain panel (AID 1159580);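 also: tested at 20 µM; growth read once vehicle control cultures reached saturation at 30 °C; 1 = growth at the plate median or of vehicle wells; lower values mean less growth of the strain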
Conditions: S. cerevisiae deletion strains, growth OD

Measured: normalized growth

COP(=O)(OC)C(O)C(Cl)(Cl)Cl (stereo not drawn)
inactive: locus YHR030C, strain SLT2, hits give low values 0.998 | locus YHR079C, strain IRE1, hits give low values 1.03 | locus YJL095W, strain BCK1, hits give low values 1.01 | locus YJR066W, strain TOR1, hits give low values 0.938 | locus YLR113W, strain HOG1, hits give low values 1 | locus YNL183C, strain NPR1, hits give low values 0.962 | locus YOR231W, strain MKK1, hits give low values 1.03 | locus YPL256C, strain CLN2, hits give low values 0.988
